In PubChem BioAssay (NCI) one finds growth data, which are given here for 88 compounds.

Molecules are shown by their SMILES. Compounds without any hit were thinned out: in the full panel of roughly 83,000, 20% have a hit.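 A percent growth of 40 corresponds to 60% growth inhibition; 0 means no net growth; -100 means all cells died. Active threshold: below 10.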 Values without a mark were called inactive. Activity calls are given as the source filed them.

In this assay the test system is MDA-MB-468 breast. Put plainly: NCI-60 one-dose screen, 48 h (100 = growth as untreated, 0 = no growth, -100 = all killed). The following applies: 10 µM unless noted.

Regarding `O=C1C2=C(C(=O)c3c(O)cccc31)C(c1ccco1)c1sc(=O)[nH]c1S2` (stereo not drawn), the growth is 7.85% (active).
`CN1CCN(CCCOC(=O)c2c3c(n4ccccc24)C(=O)c2ncccc2C3=O)CC1`: the growth is 43.7%.
In the case of `O=C(/C=C/C12c3ccccc3C(c3ccccc31)C1C(=O)NC(=O)C12)c1ccc(Br)cc1` (stereo not drawn), the growth was 42.7%.
The same measure for `CCCc1n(Cc2ccc3ccccc3n2)cc[n+]1Cc1ccc2ccccc2n1`: -39.9% (active); for `O=C(O)CC(Cl)C(Cl)CC(=O)O` (stereo not drawn): 114%; for `O=C(CCl)N1c2cccc3cccc(c23)N(C(=O)CCl)C1c1cn(-c2ccccc2)nc1-c1cccc([N+](=O)[O-])c1`: 101%.
Take `COc1cc2oc(-c3cccc(C(=O)Nc4ccc(Cl)cc4)c3)cc(=O)c2c(O)c1OC`: the growth is 43.7%.
As for `CC(=O)Nc1ccc(CC[C@H]2CCC/C=C/[C@@H]3C[C@H](O)C[C@H]3[C@H](O)/C=C/C(=O)O2)cc1`, the growth was -23.5% (active).
The same measure for `COc1ccc(C/C(=C(\C)c2ccc(OCCN3CCCC3)cc2)c2ccc(OCCN3CCCC3)cc2)cc1`: 33.2%.
Turning to `CCCCNC(=O)Oc1ccc(/C(=C(\C)c2ccc(OC)cc2)c2ccc(OCCN3CCCCC3)cc2)cc1`, the growth is 64.4%.
As for `Cc1cc(C(c2ccccc2)c2ccccc2)ccc1NS(=O)(=O)c1ccccc1`, the growth is 111%.
`CN1C(=O)/C(=C/C=C/c2ccco2)SC1=S`: the growth was 5.83% (active).
As to `CCn1c2ccccc2c2ccc(C(C)=O)cc21`, the growth was 104%.
In the case of `Cn1cc(-c2noc(-c3cn(C)c4ncccc34)n2)c2cc(Cl)ccc21`, the growth is 91.3%.
The same measure for `O=C1C(=O)N(CCCCn2cc(-c3ccccc3)nn2)c2ccccc21`: 125%; for `CC(=O)Nc1ccc([I+]c2ccc([N+](=O)[O-])cc2)cc1`: 41.7%.
Consider `O=C(NNc1nc2cc(F)c(F)cc2n2c(CN3CC4CNCC4C3)ccc12)c1ncccn1` (stereo not drawn), for which the growth was -10.6% (active).
The same measure for `COc1cc(/C=C/c2cc(/C=C/c3ccc(O)c(OC)c3)n(C(=O)Nc3ccc(F)c(Cl)c3)n2)ccc1O`: -27.6% (active); for `COc1cc(Cn2cc3c(c2)-c2onc(CN4CCCC4)c2CC3)cc(OC)c1OC`: 82.7%.
The same measure for `COc1ccc(/C(C)=N/NC(=O)c2ccc(S(C)(=O)=O)cc2)cc1OC`: 95.7%; for `CCCCCCCCCCOC(c1ccccc1)c1ccccc1`: 92.1%; for `O=CN1N=C(c2ccc(Cl)cc2)CC1c1cccc(Nc2ccnc3cc(Cl)ccc23)c1` (stereo not drawn): -0.854% (active).
`Clc1ccc(-c2nnc(-c3ccco3)o2)cc1`: the growth is 100%.
The figure for `CC(C)c1cc(CNc2nc(Nc3cc(C4CC4)[nH]n3)cc(N3CCN(C)CC3)n2)on1` is -34.8% (active); for `COc1cc(-c2nc(Nc3nc4ccccc4[nH]3)nc(N)c2C#N)cc(OC)c1OC` it is 48.5%; for `NCCCNc1nc2ccccc2c2c(=O)c3cc(F)cc(Cl)c3sc12` it is 73.4%.
Consider `NC(=O)c1ccc2nc3c(n2c1)C(=O)C(=O)c1ccccc1-3`, for which the growth is -57.7% (active).
With `O=C(Nc1ccc(Cl)cc1)c1cc(-c2ccc(Cl)cc2)c2sc(=O)[nH]c2n1`, the growth is -3.42% (active).
Regarding `CN1CCN(Cc2ccc(NC(=O)c3cncc(C#Cc4cnn5ccccc45)c3)cc2C(F)(F)F)CC1`, the growth is -36.1% (active).
For `O=C(Cc1ccc(F)cc1)c1ccccc1`, the growth was 127%.
For the compound `NS(=O)(=O)c1ccc(CCN=C=S)cc1`, the growth is -6.54% (active).
With `O=C(O)C(=O)O`, the growth was 94.8%.
As to `COc1cc(/C=C/C(=O)c2ccc(Oc3ncnc4ccccc34)cc2)cc(OC)c1OC`, the growth is 13.8%.
The same measure for `CCC(C)(O)Cc1ccc(Cl)cc1` (stereo not drawn): 101%; for `O=C(Nc1ccc(-n2ccc3c(NC(=O)c4ccccc4)nccc32)cc1)c1ccc(Cl)c(C(F)(F)F)c1`: -9.71% (active); for `O=C1/C(=C/c2cc(F)cc(F)c2)Cc2cc3c(cc21)OCO3`: 8.61% (active).
As to `O=C1c2cc3c(cc2-c2c1c1cc(Cl)c(Cl)cc1c(=O)n2CCCn1ccnc1)OCO3`, the growth is -38.5% (active).
For the compound `O=C1CCN2C(=O)Nc3ccccc3C2C1` (stereo not drawn), the growth is 109%.
Turning to `C[N+]1=C(/C=C/c2ccc(I)cc2)C(C)(C)c2ccccc21`, the growth is 95.3%.
Turning to `COc1ccc(C2=NN(C(C)=O)C(c3cc(OC)c(OC)c(OC)c3)C2)cc1` (stereo not drawn), the growth is 108%.
Consider `CC(=O)Nc1cccc(NC(C)=O)n1`, for which the growth is 99.3%.
Regarding `OCc1ccccc1F`, the growth is 72.9%.
As to `CN(C)CCCNc1c2ccccc2nc2ccccc12`, the growth is 83.4%.
In the case of `CCOC(=O)c1ccc(NC(=O)c2nc(-c3cc(OC)c(OC)c(OC)c3)n(-c3ccc(Cl)cc3)n2)cc1`, the growth is 107%.
With `COc1cc2c(c(OC)c1OC)C(=O)CC(c1cccc(NC(=O)c3ccc(Br)cc3)c1)O2` (stereo not drawn), the growth is 12.1%.
For the compound `CCCCn1c(-c2ccc(C(=O)O/N=C(\N)c3ccc4ccccc4c3)cc2)nc(-c2ccccc2)c1-c1ccccc1`, the growth is 79.9%.
Consider `C=CN(C(=O)N1CCN(c2cc3c(cc2F)c(=O)c(C(=O)O)cn3C2CC2)CC1)c1nc(-c2ccc(OC)cc2)cs1`, for which the growth was 13.4%.
`CC(=O)Nc1ccc2c(c1)c(NC(C)=O)nn2C(=O)Nc1ccc(Cc2ccccc2)cc1`: the growth was 80.1%.
As to `O=C(O)c1nc(-c2ccccc2)oc1N1CCOCC1`, the growth is 99.8%.
The figure for `Cn1cc(-c2cc3ncnc(Nc4ccc(NC(=O)Nc5cc(C(C)(C)C)on5)cc4)c3s2)cn1` is 31.7%; for `CN(C)c1ccc(-c2ccc(-c3ccc(C(=N)N)cn3)o2)cc1` it is -64.4% (active).
The same measure for `Cc1cc(C)on1`: 98.5%; for `O=[N+]([O-])c1ccc(-c2nc(Cl)c3c(n2)CCCC3)o1`: 54.1%.
In the case of `COC(CCCl)c1ccc(Cl)cc1` (stereo not drawn), the growth is 102%.
Take `Cc1nc2cc(Nc3nc(Cl)nc(Nc4ccc(F)cc4)n3)ccc2n1Cc1ccccc1`: the growth was 76.2%.
With `COc1cc2nc3c(=O)n(CCN(C)C)cnn3c(=O)c2cc1OC`, the growth is 104%.
Consider `CCc1cccc(Cl)c1`, for which the growth is 113%.
`Nc1nc2c(c3ncncc13)C(c1cccc(C(F)(F)F)c1)Cc1ncncc1-2` (stereo not drawn): the growth is -10.4% (active).
Regarding `CCCCN1C=CCN(CCCC)C1`, the growth was -1.66% (active).
Turning to `Cc1cc2nc(C(Cl)Cl)nc(-c3ccc(Cl)cc3)n2n1`, the growth was -47.3% (active).
Turning to `Cc1cc(SCc2ccc(Cl)cc2Cl)nc(SCc2ccc(Cl)cc2Cl)n1`, the growth is 104%.
The figure for `O=C(NC1CC1)c1cc2n(n1)CC(c1ccccc1)N2` (stereo not drawn) is 98.5%.
`CC[C@]12C=CCN3CC[C@@]4(c5cc(NC(=O)CCC(=O)OCc6cn(Cc7ccc(F)cc7)nn6)c(OC)cc5N(C)[C@H]4[C@@](O)(C(=O)OC)[C@@H]1OC(C)=O)[C@@H]32`: the growth is 104%.
`COc1ccc2cc(-c3nc4ccc(C)cn4c3NCc3ccco3)c(=O)[nH]c2c1`: the growth was 67.1%.
With `COc1ccc(C2=NN3C(C2)c2cc(Br)ccc2OC3c2ccncc2)cc1` (stereo not drawn), the growth is 103%.
As for `CCc1cc(OC(=O)N2CCN(CCC(C)(COC(C)(C)C)COC(C)(C)C)CC2)ccc1Nc1cc(-c2ccc(-n3cccn3)cc2)[nH]n1`, the growth is 82.4%.
As for `Nc1nc2ccccc2c2c(=O)c3cc(F)ccc3sc12`, the growth was -27.2% (active).
The same measure for `COc1ccc(-c2nnc3n(C)c(=O)c4ccccc4n23)cc1N`: -6.61% (active); for `NC(=O)c1ccc(NC(=O)c2oc3ccccc3c2-c2cnn(-c3ccccc3)c2)cc1`: 24.2% [50 µM].
As for `COc1c(Cl)cc(Cl)cc1Cl`, the growth is 110%.
As to `CC(=O)N1N=C(c2cccc(Nc3ccncc3)c2)CC1c1ccc2c(c1)OCO2` (stereo not drawn), the growth is 85.5%.
Regarding `O=C1Nc2cc(-c3ccc(NS(=O)(=O)c4ccccc4)cc3)ccc2/C1=C/c1ccc[nH]1`, the growth is -7.8% (active).
The figure for `COc1cc2c(c3c1c(=O)c1cccc(F)c1n3C)C=CC(C)(C)O2` is 42.7%; for `Fc1cccc(CNc2c3ccccc3nc3ccccc23)c1F` it is 22%; for `COc1cc(NC(C)CCCN)c2nc(C)ccc2c1Oc1ccc(F)cc1` (stereo not drawn) it is 57.3%.
With `C=C1CC[C@@H]2[C@](C)(COC(C)=O)[C@H](OC(C)=O)CC[C@@]2(C)[C@@H]1CC(NCc1ccc(F)cc1)C1=CCOC1=O` (stereo partly drawn), the growth was 27.5%.
For the compound `C=CCc1cc(C)ccc1NC(C(=O)NCC(=O)OC)c1ccccc1` (stereo not drawn), the growth is 111%.
Turning to `O=S(=O)(Nc1ncccn1)c1ccc(Nc2ccc3nnc(-c4ccncc4)n3n2)cc1`, the growth was 103%.
For `O=C(O)c1cc(N=Nc2ccc(-c3ccc(N=Nc4c(S(=O)(=O)O)cc5ccc(Nc6ccccc6)cc5c4O)cc3)cc2)ccc1O`, the growth was 124%.
With `Nc1nccc2c1ccn2-c1ccc(NC(=O)Nc2cccc(C(F)(F)F)c2)cc1`, the growth was 72.8%.
With `O=C(O)CCCCCCCCCCCCCCC(=O)O`, the growth was 95.6%.
As for `CCN(CC)C(=O)C1=C(C)NC(=O)NC1c1ccc2c(c1)OCO2` (stereo not drawn), the growth was 112%.
The figure for `CCCNC(=O)Oc1ccc(/C(=C(/C)Cc2ccc(OC)cc2)c2ccc(OCCN3CCCC3)cc2)cc1` is 69%.
In the case of `CCCCCC#CC1OC23CCCCC2C(C#N)(C(=N)O3)C1(C#N)C#N` (stereo not drawn), the growth is 92.6%.
On to `O=C1C2C3C=CC(O3)C2C(=O)N1Nc1ccccc1` (stereo not drawn), for which the growth was 105%.
For the compound `COc1ccc(CNc2c3ccccc3nc3ccccc23)c(OC)c1`, the growth was 4.83% (active).
Turning to `O=C(Nc1ccc2c(c1)-c1ccccc1C2)C1CC(=O)N(c2ccc3c(c2)OCO3)C1` (stereo not drawn), the growth is 52.7% [50 µM].
With `O=C1/C(=C/c2ccccc2[N+](=O)[O-])COc2ccc(O)c(O)c21`, the growth was -58% (active).
